Results: ChEMBL document CHEMBL3988442, “University of Dundee, Small-Polar-MMV Screening Library” (2021)

How the values were obtained:
[1] = molecular target: T1, Aspartate--tRNA(Asp/Asn) ligase (Mycobacterium tuberculosis (strain ATCC 25618 / H37Rv)) (UniProt P9WFW3); test: Assay for Asp RNA synthetase-1 from Mycobacterium tuberculosis; type: functional; design: scale not given: direction of the effect not stated beside the values; settings: 30 µM; note: in the data most compounds retested in dose-response had high values
T1 sequence (whole entry): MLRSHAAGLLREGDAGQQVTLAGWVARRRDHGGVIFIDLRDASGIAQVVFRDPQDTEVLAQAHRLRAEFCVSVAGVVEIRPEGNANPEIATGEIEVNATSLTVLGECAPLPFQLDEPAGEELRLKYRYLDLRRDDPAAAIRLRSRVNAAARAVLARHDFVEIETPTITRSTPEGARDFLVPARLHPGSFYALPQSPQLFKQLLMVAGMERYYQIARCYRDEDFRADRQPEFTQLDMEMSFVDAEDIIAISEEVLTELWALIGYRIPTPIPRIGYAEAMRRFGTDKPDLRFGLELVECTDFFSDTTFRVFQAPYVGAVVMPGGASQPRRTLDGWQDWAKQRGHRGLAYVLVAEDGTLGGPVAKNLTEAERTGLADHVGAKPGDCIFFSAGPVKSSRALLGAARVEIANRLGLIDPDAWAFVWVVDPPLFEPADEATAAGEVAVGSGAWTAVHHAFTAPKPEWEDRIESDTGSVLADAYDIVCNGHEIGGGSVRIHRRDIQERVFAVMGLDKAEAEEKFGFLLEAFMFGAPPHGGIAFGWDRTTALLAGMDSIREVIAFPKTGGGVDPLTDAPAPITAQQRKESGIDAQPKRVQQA

[2] = molecular target: Shiga toxin 2 (Escherichia coli O157:H7) (UniProt P09385+P09386); test: E. coli 0.157:H7 Shiga Toxin SOP - stx2 screening assay; type: functional; design: scale not given: direction of the effect not stated beside the values; settings: 30 µM

Compound | Percent Effect [1] | Percent Effect [2]
Cn1ccnc1C(NCc1csc(Br)c1)c1ccccc1 (centres undefined) | -0.175% | -3.96%
COCCNC(=O)C[C@@H]1COC[C@H]2CN(C(=O)c3cnccn3)C[C@@H]12 | -8.37% | -20.7%
CCc1cnc(CN2CCC(N(C)Cc3noc(C4CC4)n3)C2)o1 (centres undefined) | -1.09% | -33.4%
COc1c(CNCCNC(=O)c2ccco2)c(C)nn1C | -2.68% | 14.7%
CC(C)C(=O)NCCCn1ncc2c(Cl)cccc21 | 16.5% | -6.02%
CCCn1nc2c(cc1=O)CN(CCS(C)(=O)=O)CC2 | 5.96% | 0.931%
Nc1nc(C2CCN(C(=O)c3cncs3)CC2)cs1 | -0.134% | -3.12%
Cc1noc(C)c1CNC(=O)N1CCC(CO)CC1 | 2.21% | -4.58%
OC(CN1CCOCC1)CN1CCc2c(ncn2C2CC2)C1 (centres undefined) | -8.33% | -43.3%
COc1ccc(C(O)CNc2c(C#N)c(=O)n(C)c(=O)n2C)cc1 (centres undefined) | -3.91% | -4.88%
O=S(=O)(C1CC1)N1CC[C@]2(C[C@@H](Oc3ccccn3)CO2)C1 | -1.12% | -6.89%
Cc1cnc(CN2CCCC(c3cc(C(N)=O)[nH]n3)C2)o1 (centres undefined) | 9.73% | 13.4%
CCc1nc(C2CCCN2C(=O)c2c[nH]c(C)n2)no1 (centres undefined) | -7.28% | 0.205%
COc1c(CNCc2ccnc(N3CCCC3)c2)c(C)nn1C | 2.34% | -55.3%
Cc1cc(CN2CCCC2c2noc(C)n2)no1 (centres undefined) | -5.01% | -5.29%
O=C(Cc1ccsc1)N1CCn2cc(CN3CCCC3)nc2C1 | -0.684% | -12%
O=C(C1CCOCC1)N1C[C@@H]2[C@@H](C1)OCC(=O)N2Cc1ccncc1 | -2.99% | -3.94%
Cc1ccc(C(=O)Nc2cn[nH]c2)cn1 | 1.01% | 15.1%
Cc1[nH]ccc1C(=O)N1CCC(c2nnc(Cn3cccn3)n2C)CC1 | -2.14% | -9.29%

Compound | Percent Effect [1] | Percent Effect [2]
FC(F)(F)c1cc(N2CCc3ncnc(NC4CC4)c3CC2)ncn1 | 5.62% | -15.2%
CCN1CCN(C2CCN(Cc3cc(C)on3)CC2)C1=O | -3.97% | -26.8%
Cc1noc(CN2CCN(Cc3cccs3)CC2)n1 | -1.85% | 1.32%
Cn1cc(CN2C[C@@H]3COC[C@]3(CNC(=O)c3ccsc3)C2)cn1 | 0.656% | -3.31%
CC(NC(=O)NCc1cccnc1N1CCCCC1)c1nccs1 (centres undefined) | -6.16% | -7.44%
O=C(NCc1cncc2c1CCN(Cc1cccc(F)c1)C2)C1CC1 | 1.78% | -32.2%
Cn1ccnc1CNC1CCCN(Cc2noc(C3CC3)n2)C1 (centres undefined) | -0.413% | -13.4%
O=C(Nc1cc(C(F)(F)F)c[nH]c1=O)c1ccco1 | -2.75% | 5.24%
Cc1nc(-c2ccc(C(=O)O)cc2)cc(C2CCN(C(C)C)C2)n1 (centres undefined) | 2.34% | -5.82%
CS(=O)(=O)NCCCNC(=O)c1cccc(-n2cccc2)c1 | -2.88% | -28.3%
O=C(CSc1nc2c(cnn2CCO)c(=O)[nH]1)N1CCCCCC1 | -7.88% | -8.39%
CCc1ncc2c(n1)CN(C(=O)COC)C2 | 2.9% | -5.79%
c1ccc(CCCN2CC(n3cccn3)C2)cc1 | -4.05% | -12.1%
CN(C)C(C(=O)N1CCCC1)c1ccccc1F (centres undefined) | 3.9% | -23.9%
Cc1cccc(CNC(=O)CNc2cc(CO)ccc2Cl)c1 | 5.12% | 0.559%
Cc1cc(C)n(CC2CCCN2CCCS(=O)(=O)N(C)C)n1 (centres undefined) | 2.38% | 0.632%
Cn1ccc2c(C(=O)N3CCC(C(N)=O)CC3)cccc21 | 0.465% | -43.9%
COCC1c2c(cnn2CC2CCOCC2)CCN1Cc1ccoc1 (centres undefined) | 0.211% | -9.29%
